Consider 115 compounds from PubChem BioAssay AID493240 (Broad Institute, 2011).

Screen size: about 1,300 compounds; about 270 (21%) were called active. No rule for the calls is given here. A selection follows. A call without a number means that no potency is given here. Potency and affinity values are given separately.

This experiment in a line: cytotoxicity in parental SK-MEL-5 melanoma cells – cell-based, CellTiter-Glo, cherry-picked, set 3, orthogonal assay for MITF inhibitor project, dose response (AID 493240). The settings on record: SK-MEL-5 viability, ATP luminescence (CellTiter-Glo), 24 h; series mostly up to 35 µM.
With `Cc1cc(C(=O)CSc2nnc3ccccn23)c(C)n1-c1ccccc1`, the result was inactive. `O=C(Nc1cnc2ccccn2c1=O)c1ccc(F)cc1`: the result was inactive. Regarding `Cc1ccc(NCC(=O)N/N=C\c2ccc([N+](=O)[O-])o2)cc1`, the result was inactive.

As for `Cc1ccc(NC(=O)CCC(=O)N/N=C/c2ccc([N+](=O)[O-])o2)cc1C`, the outcome was inactive. Next, `O=C(Cc1ccc2c(c1)OCO2)NN=Cc1ccc([N+](=O)[O-])o1`: “inactive”. On to `CC1(C(=O)N/N=C/c2ccc([N+](=O)[O-])o2)CC1(Br)Br` (stereo not given), for which the outcome was inactive. As for `CCCCn1c(=O)[nH]c(=O)c2c1nc(Cn1ncc(Cl)c(Cl)c1=O)n2CCC`, the result was inactive. For `O=c1c(Cl)c(Cl)cnn1-c1ccccc1`, the result was inactive.

Turning to `CC(=O)OCCCNc1cc(Sc2ccc(Cl)cc2)c2nonc2c1[N+](=O)[O-]`, the outcome was inactive. On to `Cc1ccccc1OCc1nc2c3cnn(C)c3ncn2n1`, for which the result was inactive. As to `c1cnc(SCCOc2ccc3c(c2)CCC3)nc1`, the outcome was inactive. Next, `CCn1nccc1C(=O)Nc1ccc(C)c(C)c1`: “inactive”; `Cc1ccc(NC(=O)c2cnc3ccccc3n2)cc1C`: “inactive”.

As to `ClC1(Cl)CC1CSc1nnc(-c2ccncc2)o1` (stereo not given), the outcome was inactive. Next, `O=C(Nc1ccc2nc3n(c(=O)c2c1)CCCCC3)c1cc([N+](=O)[O-])ccc1F`: “inactive”; `CC1CCN(CC2C(=O)O[C@@H]3C[C@@]4(C)CCC[C@H](C)C4=C[C@H]23)CC(C)(C)C1` (stereo not given in full): “inactive”.

On to `COc1cc(C(=O)N/N=C(\c2ccccc2)c2ccccn2)cc(OC)c1OC`, for which the outcome was inactive. Next, `O=C(NCc1ccc2c(c1)OCO2)c1cc(=O)[nH]c2ccccc12`: “inactive”. For `COc1ccc(N(Cc2cc(=O)[nH]c3ccccc23)C(=O)CCl)cc1`, the outcome was inactive. On to `CCC(=O)OCCNc1cc(Sc2nccn2C)c2nonc2c1[N+](=O)[O-]`, for which the outcome was inactive. Take `O=C1c2ccccc2C(=O)N1CCSc1ccccc1`: the outcome was inactive. Consider `CN(c1ccc2nc3ccccc3c(=O)n2n1)C1CCCCC1`, for which the result was inactive. For the compound `Cc1ccc(NC(=O)c2cc(-c3cccs3)on2)cc1`, the outcome was inactive. Take `O=C(CCl)Nc1cn(-c2ccccc2)nc1-c1ccccc1`: the outcome was inactive. With `Cc1ccc2oc(C(Cl)(Cl)Cl)cc(=O)c2c1`, the outcome was inactive. Turning to `O=C(CCl)N1c2ccccc2CCc2ccccc21`, the outcome was inactive. As for `Cc1ccc(NC(=O)/C=C/c2ccc([N+](=O)[O-])s2)c(C)c1`, the result was inactive.

As to `CCCOc1ccc(C(=O)C(CN2CCCC2)c2ccccc2)cc1` (stereo not given), the result was inactive. In the case of `CCSC1(SCC)N=C(N)C2(C#N)C(c3ccc(F)cc3)C12C#N` (stereo not given), the result was inactive. As for `O=C(CCCc1ccccc1)Nc1cccc(C(=O)O)c1`, the outcome was inactive.

As to `O=C(CSCc1c(F)cccc1F)Nc1ccccc1`, the outcome was inactive. In the case of `CSc1nc(N)n2nc(-c3ccc(Cl)cc3)cc2n1`, the outcome was inactive. On to `N#C/C(=C\C=C\c1ccccc1[N+](=O)[O-])C(=O)NC1CCCCC1`, for which the outcome was inactive. As to `CN(C)c1nc(-c2ccccn2)nnc1-c1ccccc1`, the outcome was inactive.

For the compound `CCOc1cc(/C=C\[N+](=O)[O-])ccc1OCC(=O)N1CCOCC1`, the outcome was inactive. As for `CS(=O)(=O)c1ccc2nc(NC(=O)c3ccccc3Br)sc2c1`, the result was inactive. Next, `COc1ccc(-n2ncc3c(N4CCCCC4)ncnc32)cc1`: “inactive”. Regarding `CN(C)c1cc[n+](CC(=O)c2ccc(-c3ccccc3)cc2)cc1`, the result was inactive.

For `COc1cccc(NC(=O)c2cnn(-c3ccccc3)c2C)c1`, the result was inactive.

With `CN1CCN(CCCOc2ccc(-c3ccccc3)cc2)CC1`, the result was inactive.

Turning to `O=C(CCl)N1N=C(c2ccco2)CC1c1cccs1` (stereo not given), the outcome was inactive. As for `CC(C)(C)OC(=O)N1CCN(C(=O)c2nc[nH]c2C(=O)N2CCN(c3ccccc3)CC2)CC1`, the outcome was inactive. As for `COCC(C)Nc1ncnc2c1cnn2-c1ccc(Cl)cc1` (stereo not given), the result was inactive. For `CC1CCCC(C)N1CCCNC(=O)c1cc2c(s1)-c1ccccc1OC2` (stereo not given), the outcome was inactive. On to `C=CCn1c(C)cc(C(=O)CN2C(=O)c3ccccc3S2(=O)=O)c1C`, for which the outcome was inactive. Next, `N#C/C(=C\c1c[nH]c2ccccc12)C(=O)NC1CC1`: “inactive”; `COc1cccc(N2CCN(C(=O)c3ccc(CS(=O)c4ccccc4Cl)o3)CC2)c1` (stereo not given): “inactive”; `C=C1C(=O)C2=CC1CCC(=O)C1(C)CCC(OC(C)=O)C(C)(C)C1CC2O` (stereo not given): “inactive”.

Consider `O=C(CCCc1ccccc1)N1CCN(C2CCCCC2)CC1`, for which the result was inactive. `NC(=O)c1ccccc1NC(=O)/C=C/c1cccc(Cl)c1`: the outcome was inactive.

`CC(C)C(=O)Nc1ccc2nn(-c3ccc(F)cc3)nc2c1`: the outcome was inactive.

Take `Cc1cc(/C(N)=N/OC(=O)c2ccc(Cl)cc2)no1`: the outcome was inactive.

`COc1ccccc1OCCN1CSC(=S)N(C)C1`: the result was inactive. In the case of `CC(=O)CSc1ccc(-c2nc3cc(C)c(C)cc3[nH]2)cn1`, the outcome was inactive. Regarding `Cc1[nH]n(-c2ccccc2)c(=O)c1N=Nc1cccc(C(=O)O)c1`, the outcome was inactive. For `CCOc1ccc(/C=C2\SC(=S)N(CCC(=O)O)C2=O)cc1`, the outcome was inactive. `CC(=O)c1cccc(NC(=O)/C=C/c2ccc([N+](=O)[O-])s2)c1`: the result was inactive. Next, `COc1ccccc1-c1nnc(-c2ccc(C)cc2)o1`: “inactive”; `COc1ccccc1-c1nc(-c2ccc(C)nc2OC)no1`: “inactive”. On to `O=C(O)c1ccc(N/N=C/c2ccc(OC(=O)c3cccc(Cl)c3)cc2)cc1`, for which the outcome was inactive.

In the case of `CC(C)C(=O)N1CCN(c2ccc(NC(=O)c3ccc([N+](=O)[O-])o3)cc2Cl)CC1`, the result was inactive.

Take `CCC(=O)N1CCN(c2ccc(Cl)cc2NC(=O)c2ccc([N+](=O)[O-])o2)CC1`: the outcome was inactive. Next, `Cc1cccc(NC(=O)c2ccc([N+](=O)[O-])o2)c1C`: “inactive”. For `O=C(Nc1ccccc1N1CCOCC1)c1ccc([N+](=O)[O-])o1`, the outcome was inactive. As to `CN1CCN(c2ccc(NC(=O)c3ccc([N+](=O)[O-])o3)cc2Cl)CC1`, the result was inactive. For the compound `CCCC(=O)N1CCN(c2ccc(NC(=O)c3ccc([N+](=O)[O-])o3)cc2Cl)CC1`, the result was inactive. For the compound `CCn1c(=O)c([N+](=O)[O-])c(Cl)c2ccccc21`, the result was inactive. For the compound `CC(=O)N/C(N)=N/c1nc(=O)c2ccccc2s1`, the outcome was inactive.

In the case of `COc1ccc(C(=O)/C=C(\C)Nc2ccc3c(c2)OCO3)cc1`, the outcome was inactive. Next, `Clc1nccnc1N/N=C/c1ccc(Br)cc1`: “inactive”; `COc1cc(/C=C/C(=O)N2CCC=CC2=O)cc(OC)c1OC`: “inactive”; `O=C(O)CSCC(=O)Nc1ccc(C2CCCCC2)cc1`: “inactive”. For the compound `CCOc1cc(NC(=O)CCl)c(OCC)cc1NC(=O)CCl`, the result was inactive. Turning to `O=C(CCl)Nc1cccc(Oc2ccccc2)c1`, the outcome was inactive. With `CC(=O)Nc1cccc(-c2nnc(-c3ccccc3)o2)c1`, the outcome was inactive.

With `Cc1c(C#N)c(NC(=O)CCl)n(Cc2ccccc2)c1C`, the outcome was inactive. For the compound `Cc1ccc(C(=O)Nc2cnc3ccccc3c2)cc1`, the outcome was inactive. As for `O=[N+]([O-])c1cc(S(=O)(=O)N2CCCCCC2)ccc1F`, the result was inactive.

On to `O=C(N/N=C/c1cc(Cl)ccc1O)c1ccncc1`, for which the outcome was inactive. Next, `O=C(COC(=O)c1ccc[nH]c1=O)Nc1ccc(N2CCCCC2)cc1`: “inactive”; `CN=c1scc(-c2ccccc2F)n1/N=C/c1ccc[nH]1`: “inactive”. Regarding `Cc1ccc(COc2ccc(C)nc2[N+](=O)[O-])cc1`, the outcome was inactive. Turning to `O=C(Cn1ncc(Cl)c(Cl)c1=O)Nc1ccc2c(c1)OCO2`, the outcome was inactive.

For the compound `O=[N+]([O-])c1cccc(/C=N/Nc2ncc(Br)cn2)c1`, the outcome was inactive.

With `O=C(c1ccc(S(=O)(=O)Cc2ccccc2Cl)c([N+](=O)[O-])c1)N1CCN(c2ccccn2)CC1`, the result was inactive.

In the case of `CC(C)C(=O)NC(c1ccco1)c1ccc2cccnc2c1O` (stereo not given), the result was inactive. Turning to `COc1cc(SC)ccc1C(=O)Nc1ccc(Br)cn1`, the result was inactive. Take `COc1cc(SC)ccc1C(=O)Nc1ncc(C)s1`: the outcome was inactive.

For `COc1cc2c(cc1O)C(SC)=NC(C)(C)C2`, the outcome was inactive. Next, `O=[N+]([O-])c1ccccc1OCCCOc1cccc2cccnc12`: “inactive”; `O=[N+]([O-])c1cc(CN2CCN(c3ccccc3)CC2)c(O)c2ncccc12`: “inactive”; `CC(=O)Nc1ccc2c(c1)ncn2-c1ccccc1`: “inactive”. With `CSCCNC(=O)c1ccc2nc(Cc3ccccc3F)oc2c1`, the result was inactive. As for `N#C/C(=C\c1ccc(OCc2ccc(C(=O)O)cc2)cc1)C(=O)N1CCOCC1`, the result was inactive. As to `Cc1ccc(-c2cc3onc(-c4ccccc4)c3c(=O)n2C)cc1`, the outcome was inactive.

Regarding `CN(Cc1ccccc1)C1=CC(=[N+]2CCCC2)CC(C)(C)C1`, the outcome was inactive. Next, `N/C(=N\OC(=O)c1cccc(F)c1)c1cccc([N+](=O)[O-])c1`: “inactive”. Next, `COc1ccc(C(=O)NCC(=O)c2ccccc2)cc1`: “inactive”; `O=C(N/N=C/C=C/c1ccccc1)c1ccccn1`: “inactive”; `COc1cc2c(cc1OC)C(SC)=NC1(CCCC1)C2`: “inactive”. `O=C(c1ccccc1)c1cc(Cl)ccc1N1C(=O)C=CC1=O`: the outcome was inactive. Next, `COc1ccc(/C=N/Nc2cc(C)nc(-n3nc(C)cc3C)n2)c(OC)c1`: “inactive”.

As for `CC(=O)Oc1c(C(=O)c2nnc(C)o2)c(=O)n(Cc2ccccc2)c2ccccc12`, the outcome was inactive.

Turning to `Cc1ccc2nc(NC(=O)CCCC(=O)O)sc2c1`, the result was inactive. In the case of `CN(C)CCCN(C(=O)c1ccc(Cl)s1)c1nc2cc3c(cc2s1)OCO3`, the result was inactive. `Cc1c(C#N)c(NC(=O)CCl)n(Cc2ccc(F)cc2)c1C`: the result was inactive. On to `CCOc1ccccc1NC(=O)C(=O)N/N=C/c1cc(Br)ccc1O`, for which the outcome was inactive.

On to `COc1ccccc1OCC(=O)N/N=C/C=C/c1ccc([N+](=O)[O-])o1`, for which the outcome was inactive. Next, `CC(C)(C)C(=O)Nc1cc2nn(-c3ccccc3)nc2cc1Cl`: “inactive”; `CCOc1ccc2nc(NC3=NC(c4ccc(OC)cc4)CC(=O)N3)nc(C)c2c1` (stereo not given): “inactive”; `Cc1ccc(C(=O)c2cccc(N)c2)cc1C`: “inactive”. As to `Cc1nc2ccccn2c1C(=O)N/N=C/c1ccc([N+](=O)[O-])o1`, the outcome was inactive.

For the compound `CC1=NC(=O)C(N=Nc2cccc(C(=O)O)c2)N1c1ccccc1` (stereo not given), the outcome was inactive. With `CC(Oc1ccc(F)cc1)C(=O)Nc1nc(-c2ccccn2)cs1` (stereo not given), the outcome was inactive.

With `O=C(CCNc1ccccc1)c1ccc2c(c1)OCO2`, the result was inactive.
